Several values for one entry are separate records, joined by “and”; a condition that tells them apart may be missing. Identical values can stand only once. Among all 320,000 compounds or so, about 560 (0.17%) were called active. What follows is part of a selection rich in actives, with near analogues and random picks from the rest. A number with no mark means an inactive call.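 How the source made its calls: active means inhibition above the campaign's mean inhibition across all tested compounds plus 3 SD (cut at about 9.5% in these data); inactive means the rest.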
target: Serine/threonine-protein phosphatase 5 (Homo sapiens) (UniProt P53041); experiment: inhibition of human PP5 catalytic activity – biochemical, fluorescence, primary screen (AID 1987); settings: purified PP5c, OMFP substrate fluorescence; at 6.7 µM; hits give high values;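 further: 0% = DMSO only and 100% = 100 µM cantharidin control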
Sequence (P53041 whole entry, looked up): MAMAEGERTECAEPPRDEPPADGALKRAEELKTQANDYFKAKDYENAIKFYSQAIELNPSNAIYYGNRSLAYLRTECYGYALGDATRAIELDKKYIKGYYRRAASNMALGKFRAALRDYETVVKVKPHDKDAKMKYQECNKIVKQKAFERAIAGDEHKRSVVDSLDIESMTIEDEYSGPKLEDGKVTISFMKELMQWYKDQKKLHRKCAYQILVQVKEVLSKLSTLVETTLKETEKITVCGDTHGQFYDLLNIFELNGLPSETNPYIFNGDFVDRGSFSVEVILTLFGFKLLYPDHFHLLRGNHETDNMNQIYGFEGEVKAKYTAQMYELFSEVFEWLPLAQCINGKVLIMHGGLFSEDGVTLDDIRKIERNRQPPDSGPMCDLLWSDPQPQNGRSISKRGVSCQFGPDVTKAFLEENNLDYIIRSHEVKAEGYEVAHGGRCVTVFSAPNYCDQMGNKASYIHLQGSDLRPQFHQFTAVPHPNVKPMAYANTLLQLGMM

Row | Structure (SMILES) | inhibition
1 | Cc1cccc(N(C(=O)c2csnn2)C(C(=O)NCc2ccccc2)c2ccncc2)c1 (stereo not drawn) | 1.82%
2 | CCn1ccnc1CNC(=O)CC1C(=O)NCCN1CCCc1ccccc1 (stereo not drawn) | 0.82%
3 | CCOC(=O)c1cnc(COc2ccccc2Cl)[nH]c1=O | -1.14%
4 | Cn1c(Cc2cccc3ccccc23)nnc1SCC(=O)N1CCN(c2cccc(Cl)c2)CC1 | 3.02%
5 | CN(C(=O)Nc1ccc(Cl)cc1)n1cnc2ccccc2c1=O | -2.44%
6 | COC(=O)C1(C)CC1(c1ccccc1)c1ccccc1 (stereo not drawn) | 3.86%
7 | O=C1C(C=NCC2CCCO2)=C(O)c2ccccc21 (stereo not drawn) | 2.92%
8 | CC(C)OC(=O)c1sc2nc3c(cc2c1N)C(=O)CCC3 | -4.25%
9 | C/C(N)=C(/C#N)C(=O)COC(=O)c1cc(-c2ccc(C)cc2)nc2ccccc12 | 3.74%
10 | COc1ccccc1NC(=O)COC(=O)COc1ccccc1F | 2.17%
11 | CC(C)c1cc(CN2CCOCC2)cc(C(C)C)c1O | 1.58%
12 | O=C(COc1ccccc1)Nc1ccc(F)cc1 | 0.71%
13 | CCC(C(=O)Nc1ncccn1)(C(F)(F)F)C(F)(F)F | -2.46%
14 | CC(C)(C)c1cc[n+](-c2[nH]c(=O)sc2/C=N/N=C(\[O-])c2ccccc2)cc1 | -0.11%
15 | O=c1ccc2c(-c3ccccc3S(=O)(=O)O)c3ccc(O)c(O)c3oc-2c1O | 9.92% (active)
16 | CN1CC(=O)N=C1N | 2.26% and -0.51%
17 | Cc1ccccc1C(=O)NCC(c1ccco1)N1CCc2ccccc21 (stereo not drawn) | -0.08%
18 | COc1ccc2c(c1)C(=O)Nc1cc(Cl)ccc1N2 | -0.62%
19 | O=C(O)c1ccc(-n2cccc2)cc1O | 1.23%
20 | Cn1c(=O)c2sccc2n(Cc2ccc(Br)cc2)c1=O | 3.16%
21 | O=C(OCc1cn(-c2ccc(Cl)c(Cl)c2)nn1)c1ccccc1Cl | 1.67%
22 | COCCOC1CCN(C(=O)c2ccc(OC)c(OC3CCN(C(C)C)CC3)c2)CC1 | 0.82%
23 | Cc1ccc(C2=NN(C(=O)COc3ncnc4ccccc34)C(c3ccco3)C2)cc1 (stereo not drawn) | -1.05%
24 | Nc1nnc(SCC(=O)NCC(=O)Nc2ccc(F)c(F)c2F)s1 | -0.64%

Row | Structure (SMILES) | inhibition
25 | CCCn1c(C)cc(/C=C(\C#N)C(=O)OCC(=O)Nc2cc(OC)c(OC)c(OC)c2)c1C | 0.54%
26 | COc1ccc(/C=C2\SC(=S)N(CCC(=O)Nc3cccc(C(=O)O)c3)C2=O)cc1OC | 0.86%
27 | CCOC(=O)N1CCN(Cc2oc(CO)cc(=O)c2O)CC1 | 3.28%
28 | CCOC(=O)c1c(NC(=O)C2CCN(S(=O)(=O)c3ccc(Cl)cc3)CC2)sc2c1CCCC2 | 0.34%
29 | COc1ccc(Cl)cc1C(=O)Nc1ccc(N(C)C(C)=O)cc1 | 0.43%
30 | O=C(Cc1ccccc1Cl)N1CCOCC1 | -1.76%
31 | Cc1cc(C(=O)COc2ccc(Br)cc2F)c(C)n1C1CC1 | -1.78%
32 | O=C(CCn1nnnc1CN1CCOCC1)N1CCC(c2ccccc2Cl)C1 (stereo not drawn) | 0.07%
33 | CC(C)CN(C(=O)Cn1c(=O)cnc2ccccc21)C1CCS(=O)(=O)C1 (stereo not drawn) | -1.01%
34 | c1ccc(C[C@H]2CNCCN2CCC23CC4CC(CC(C4)C2)C3)cc1 | 1.23%
35 | CCN(C(=O)COc1ccc(C(=O)c2ccccc2)cc1)c1ccccc1 | 0.04%
36 | Cc1nnc(SCc2cc(=O)[nH]c(N3CCN(Cc4ccccc4)CC3)n2)s1 | 1.51%
37 | CNc1nc(-c2ccccc2)cc(-c2ccccc2)n1 | 3.18%
38 | CN(C(=O)CN1C(=O)/C(=C/c2ccc(Cl)cc2)SC1=S)C1CCS(=O)(=O)C1 (stereo not drawn) | 2.22%
39 | COc1ccc(S(=O)(=O)N2CCOCC2)cc1NC(=O)CC1CC2CCC1C2 (stereo not drawn) | -2.65%
40 | Cc1ccc(CN2CCN(Cc3cccc(C)n3)CC2CCO)cc1 (stereo not drawn) | 0.2%
41 | Cc1cccc(N(C)C(=O)CN2C(=O)COc3ccc(S(=O)(=O)N4CCCCCC4)cc32)c1 | 5.32%
42 | COc1ccc(S(=O)(=O)NNC(=O)Nc2ccc(C)cc2)c(OC)c1 | 0.5%
43 | COc1ccc(CNc2c(CO)cnc3c2cnn3C)cc1 | 0.82%
44 | CN(C)c1nc(N)nc(CSc2ccccn2)n1 | 1.71%
45 | N#Cc1c(-c2ccccc2)c(-c2ccccc2)n[nH]c1=O | -1.11%
46 | CC1(C)CC(=O)C=C(NCCCN2CCCC2=O)C1 | -3.07%
47 | Cc1nc(NC(CC(C)C)C(=O)O)c2nc(C)oc2n1 (stereo not drawn) | 11.7% (active)
48 | CCN1CCN(CCNC(=O)c2ccc(/C=C3/Sc4ccccc4N(Cc4cccc(C)c4)C3=O)cc2)CC1 | 10.1% (active)

Row | Structure (SMILES) | inhibition
49 | Cc1ccc(Cn2c(C)c3cnn(CC(=O)NCc4ccccn4)c(=O)c3c2C)cc1 | -1.29%
50 | CCOC(=O)c1sc(N(Cc2ccccc2)C(=O)CN2C(=O)CN(C)C2=O)nc1C | -1.26%
51 | Cc1cccc(CCNC(=O)Cn2ncc3c([nH]c4ccc(C)cc43)c2=O)c1 | -2.46%
52 | CC(C)C[C@H](NC(=O)C1CC(=O)N(c2ccc3c(c2)OCCO3)C1)C(=O)NC1CCCC1 (stereo partly drawn) | -0.77%
53 | O=C(O)c1ccc(S(=O)(=O)N2CCC(Cc3ccccc3)CC2)cc1 | -3.11%
54 | O=C(CSc1n[nH]c(=O)n1-c1ccccc1)Nc1ccccc1C(F)(F)F | 1.79%
55 | N#CCc1c(C#N)c(N)nc(N2CCCC2)c1C#N | 2.12%
56 | COc1cccc(OCc2nnc3n2N=C(c2ccccc2)C(CC(=O)O)S3)c1 (stereo not drawn) | -0.47%
57 | COc1ccc(NC(=S)SC)cc1OC | 3.15%
58 | COc1ccc(-n2nnnc2SCc2nc(N)nc(N3CCOCC3)n2)cc1 | 0.58%
59 | COCCCNC(=O)C1CC(=O)N(CCc2ccc(F)cc2)C1 (stereo not drawn) | -1.89%
60 | CCN1C(=O)[C@H]2[C@@H](c3ccc(SC4CCCCC4)c(OC)c3)N[C@@](Cc3ccccc3)(C(=O)OC)[C@H]2C1=O | 2.69%
61 | CCCCCC1CCC(c2nnc(SCC(C)=O)o2)CC1 (stereo not drawn) | 2.41%
62 | COc1ccc(NC(=O)CSc2nncc(=O)n2N)cc1OC | 2.92%
63 | O=C(CN(CC1CCCO1)C(=O)CNS(=O)(=O)c1ccc(Cl)cc1)NCc1ccccc1 (stereo not drawn) | -1.95%
64 | O=C(O)c1n[nH]nc1-c1ccccc1 | 50.7% (active)
65 | CCN(CC)c1nc(-c2ccccc2)cc(C(F)(F)F)c1C#N | 0.13%
66 | O=C(Nc1ccccc1)C1CC(=O)n2c(nc3ccccc32)N1 (stereo not drawn) | -0.67%
67 | CC(C)(C)n1nc2c(c1NC(=O)c1ccc(S(=O)(=O)N3CCCC3)cc1)CS(=O)C2 (stereo not drawn) | -2.2%
68 | COC(=O)CCCC1=CC2=CC(=O)C(C)(OC(=O)c3cccs3)C(=O)C2=CN1CC1CC1 (stereo not drawn) | 5.3%
69 | COc1ccccc1C(=O)NCCC(=O)N(C)Cc1cccnc1 | 0.46%
70 | NNC(=O)c1oc2nc(-c3ccccc3)cc(-c3ccco3)c2c1N | -0.37%
71 | Cc1ccc(S(=O)(=O)N(c2cccc(C)c2)C2CCS(=O)(=O)C2)cc1 (stereo not drawn) | 0.29%
72 | Cn1cnnc1Sc1ccc(S(C)(=O)=O)cc1[N+](=O)[O-] | -0.46%

Row | Structure (SMILES) | inhibition
73 | COc1cccc(NC(=O)Nc2nnc(N3CCCCC3C)s2)c1 (stereo not drawn) | 3.58%
74 | CC(C)(C)S(=O)(=O)c1ccccc1-c1noc(-c2ccccc2)c1C(N)=O | -0.76%
75 | O=[N+]([O-])c1cc([N+](=O)[O-])c2cccnc2c1O | 2%
76 | COc1ccc(OC)c(C(=O)c2ccc(C(=O)O)cc2)c1 | 10.3% (active)
77 | CC(C)c1ccc(/C=C/C(=O)NCCCN2CCOCC2)cc1 | 0.61%
78 | CC(C)Cn1cnc2c1c(=O)n(CC(=O)NN)c(=O)n2Cc1ccccc1 | 1.33%
79 | CSCC[C@H](NC(=O)N1CCn2c1nc1ccccc12)C(=O)NCc1ccc2c(c1)OCO2 | -0.3%
80 | CCn1c(C)nc2c1C(=O)c1ccccc1C2=O | -1.27%
81 | CC(=O)Nc1ccccc1OC(C)C(=O)N1CCC(C)CC1 (stereo not drawn) | -1.03%
82 | CCOC(=O)Nc1ccc2c(c1)N(C(=O)CCN1CCN(CCO)CC1)c1ccccc1CC2 | 2.46%
83 | CCCN(CCC)S(=O)(=O)c1ccc(C(=O)N2CC3CCC(CC3)C2)cc1 | 2.42%
84 | CC(C)CCn1cnc2c1c(=O)n(CC(=O)NC(N)=O)c(=O)n2Cc1ccccc1 | 1.52%
85 | CN1CCN(C(=O)Cn2c(C(F)(F)F)nc3ccccc32)CC1 | 0.08%
86 | COc1ccc(S(=O)(=O)N2CCN(C(=O)c3cc(C)oc3C)CC2)cc1 | 0.44%
87 | O=c1[nH]c(-c2ccccc2)c(-c2ccccc2)[nH]1 | 0.4%
88 | CN1CCN(CCCNC(=O)c2ccc(/C=C3\Oc4ccccc4N(Cc4ccc(Cl)cc4)C3=O)cc2)CC1 | 4.83%
89 | C[C@@]12C(=O)N(c3cccc(Br)c3)C(=O)N1[C@H](c1ccc(Cl)cc1)[C@@H]1C(=O)N(C3CCCCC3)C(=O)[C@@H]12 | 9.7% (active)
90 | CC1(c2cccc([N+](=O)[O-])c2)CC(C)(C)N(C(=O)c2ccccc2)c2ccccc21 (stereo not drawn) | 3.32%
91 | CC(C)(C)N1C(=O)[C@H]2[C@@H](c3ccc(Br)cc3)N3C(=O)N(c4cccc(Cl)c4)C(=O)[C@@]3(C)[C@H]2C1=O | 5.22%
92 | COCCN1C=C2C(=O)C(C)(OC(=O)C3CCCC3)C(=O)C=C2C=C1c1ccsc1 (stereo not drawn) | 11.1% (active)
93 | CCOC(=O)C1=C(CC)OC(N)=C(C#N)C1c1ccc(F)cc1F (stereo not drawn) | -1.28%

From PubChem BioAssay AID1987 (The Scripps Research Institute Molecular Screening Center, 2009)
